According to the supplement of paper PMC7411054:
Structures can show the parent of a compound that is named as a salt.

Experiments:
Assay in all cases: lowest phenotypically active concentration; higher = less potent
Details in all cases: treatment time: 24 h
A549-TUBA1B-RELA = tested on: A549-TUBA1B-RELA
In short: (§1)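 Fifteen reporter lines derived from A549, HepG2 and WPMY1 cells by gene editing, carrying BFP for segmentation plus GFP and RFP/FusionRed markers, were exposed to 0.3, 1, 3 or 9 µM for 24 h in four wells each and imaged live. Live-cell features from each well were normalised to solvent control wells. A well set counted as deviating when ≥3 of 4 wells lay beyond the 95th percentile of control Euclidean distances, and as reproducible when the median replicate Pearson correlation exceeded the 95th percentile of non-replicates. Phenotypic activity was assigned only when both criteria were met.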

HepG2-ACTB-RAB5A = tested on: HepG2-ACTB-RAB5A
In short: as §1

A549-TP53BP1-CLTA = tested on: A549-TP53BP1-CLTA
In short: as §1

HepG2-GM130-SQSTM1 = tested on: HepG2-GM130-SQSTM1
In short: as §1

HepG2-TP53BP1-CLTA = tested on: HepG2-TP53BP1-CLTA
In short: as §1

HepG2-TUBA1B-RELA = tested on: HepG2-TUBA1B-RELA
In short: as §1

WPMY1-ACTB-RAB5A = tested on: WPMY1-ACTB-RAB5A
In short: as §1

WPMY1-TP53BP1-CLTA = tested on: WPMY1-TP53BP1-CLTA
In short: as §1

WPMY1-TUBA1B-RELA = tested on: WPMY1-TUBA1B-RELA
In short: as §1

A549-CANX-COX4 = tested on: A549-CANX-COX4
In short: as §1

Cn1cc(-c2cnc3ccc4ccc(CS(=O)(=O)NCc5ccccn5)cc4c(=O)c3c2)cn1
lowest phenotypically active concentration (A549-TUBA1B-RELA): 9 µM

NC(=O)[C@@H](CCC(F)(F)F)N(Cc1ccc(-c2ncon2)cc1F)S(=O)(=O)c1ccc(Cl)cc1 [avagacestat]
lowest phenotypically active concentration (HepG2-ACTB-RAB5A): 9 µM

O=S(=O)(c1cccc2cnccc12)N1CCNCC1
lowest phenotypically active concentration (A549-TP53BP1-CLTA): 9 µM | lowest phenotypically active concentration (A549-TUBA1B-RELA): 9 µM | lowest phenotypically active concentration (HepG2-ACTB-RAB5A): 9 µM | lowest phenotypically active concentration (HepG2-GM130-SQSTM1): 3 µM | lowest phenotypically active concentration (HepG2-TP53BP1-CLTA): 9 µM | lowest phenotypically active concentration (HepG2-TUBA1B-RELA): 3 µM | lowest phenotypically active concentration (WPMY1-ACTB-RAB5A): 9 µM | lowest phenotypically active concentration (WPMY1-TP53BP1-CLTA): 9 µM | lowest phenotypically active concentration (WPMY1-TUBA1B-RELA): 3 µM

O=C1c2c(O)cccc2Cc2cccc(O)c21 [anthralin]
lowest phenotypically active concentration (WPMY1-ACTB-RAB5A): 9 µM | lowest phenotypically active concentration (WPMY1-TUBA1B-RELA): 9 µM

N#Cc1ccc2ncnc(NCCc3ccccc3)c2c1 [Senexin A]
lowest phenotypically active concentration (WPMY1-ACTB-RAB5A): 1 µM | lowest phenotypically active concentration (WPMY1-TUBA1B-RELA): 3 µM

CC(C)c1c(C(=O)Nc2ccccc2)c(-c2ccccc2)c(-c2ccc(F)cc2)n1CC[C@@H](O)C[C@@H](O)CC(=O)O [atorvastatin]
lowest phenotypically active concentration (HepG2-ACTB-RAB5A): 3 µM | lowest phenotypically active concentration (HepG2-GM130-SQSTM1): 3 µM | lowest phenotypically active concentration (HepG2-TP53BP1-CLTA): 9 µM | lowest phenotypically active concentration (HepG2-TUBA1B-RELA): 3 µM | lowest phenotypically active concentration (WPMY1-ACTB-RAB5A): 1 µM | lowest phenotypically active concentration (WPMY1-TP53BP1-CLTA): 9 µM | lowest phenotypically active concentration (WPMY1-TUBA1B-RELA): 3 µM

CNCC[C@H](Oc1cccc2ccccc12)c1cccs1 [duloxetine]
lowest phenotypically active concentration (A549-TUBA1B-RELA): 9 µM

CCc1nc(-c2cccc(C)c2)c(-c2ccnc(NC(=O)c3ccccc3)c2)s1
lowest phenotypically active concentration (HepG2-ACTB-RAB5A): 9 µM | lowest phenotypically active concentration (HepG2-GM130-SQSTM1): 1 µM | lowest phenotypically active concentration (HepG2-TP53BP1-CLTA): 3 µM | lowest phenotypically active concentration (HepG2-TUBA1B-RELA): 1 µM | lowest phenotypically active concentration (WPMY1-ACTB-RAB5A): 9 µM | lowest phenotypically active concentration (WPMY1-TUBA1B-RELA): 9 µM

Cc1ccc(S(=O)(=O)n2c(N)nc3ccccc32)cc1
lowest phenotypically active concentration (HepG2-ACTB-RAB5A): 9 µM

CN1c2ccc([N+](=O)[O-])cc2N=C(c2ccc(C(=O)O)cc2)c2cc3c(cc21)C(C)(C)CCC3(C)C
lowest phenotypically active concentration (A549-TUBA1B-RELA): 9 µM | lowest phenotypically active concentration (HepG2-TUBA1B-RELA): 9 µM

COc1cc2c(cc1OC)-c1c/c(=N/c3c(C)cc(C)cc3C)n(C)c(=O)n1CC2 [Trequinsin hydrochloride]
lowest phenotypically active concentration (HepG2-ACTB-RAB5A): 9 µM | lowest phenotypically active concentration (WPMY1-ACTB-RAB5A): 9 µM | lowest phenotypically active concentration (WPMY1-TP53BP1-CLTA): 9 µM | lowest phenotypically active concentration (WPMY1-TUBA1B-RELA): 9 µM

CC(C)(C)c1ccc(C(O)CCCN2CCC(C(O)(c3ccccc3)c3ccccc3)CC2)cc1 (stereo not given) [terfenadine]
lowest phenotypically active concentration (HepG2-ACTB-RAB5A): 3 µM | lowest phenotypically active concentration (HepG2-TUBA1B-RELA): 1 µM | lowest phenotypically active concentration (WPMY1-TUBA1B-RELA): 3 µM

CCC(=O)N1CCOc2c(cc(-c3ccc(OC)c(OC)c3)cc2OC[C@H]2CCCN(C)C2)C1
lowest phenotypically active concentration (A549-TUBA1B-RELA): 9 µM | lowest phenotypically active concentration (HepG2-ACTB-RAB5A): 9 µM | lowest phenotypically active concentration (HepG2-TUBA1B-RELA): 9 µM

CC[C@H](CO)Nc1nc(Nc2cccc(-c3ccccn3)c2)c2ncn(C(C)C)c2n1 [(R)-DRF053 dihydrochloride]
lowest phenotypically active concentration (HepG2-ACTB-RAB5A): 9 µM | lowest phenotypically active concentration (HepG2-GM130-SQSTM1): 9 µM | lowest phenotypically active concentration (HepG2-TP53BP1-CLTA): 9 µM | lowest phenotypically active concentration (HepG2-TUBA1B-RELA): 9 µM | lowest phenotypically active concentration (WPMY1-TUBA1B-RELA): 9 µM

O=c1cc(-c2ccccc2)oc2cc(O)cc(O)c12 [Chrysin]
lowest phenotypically active concentration (WPMY1-TP53BP1-CLTA): 9 µM

CCC(C)(C)C(=O)O[C@H]1C[C@@H](C)C=C2C=C[C@H](C)[C@H](CC[C@@H]3C[C@@H](O)CC(=O)O3)[C@H]21 [Simvastatin]
lowest phenotypically active concentration (A549-TP53BP1-CLTA): 9 µM | lowest phenotypically active concentration (HepG2-ACTB-RAB5A): 1 µM | lowest phenotypically active concentration (HepG2-GM130-SQSTM1): 1 µM | lowest phenotypically active concentration (HepG2-TP53BP1-CLTA): 3 µM | lowest phenotypically active concentration (HepG2-TUBA1B-RELA): 1 µM | lowest phenotypically active concentration (WPMY1-ACTB-RAB5A): ≤ 0.3 µM | lowest phenotypically active concentration (WPMY1-TP53BP1-CLTA): 3 µM | lowest phenotypically active concentration (WPMY1-TUBA1B-RELA): 3 µM

O=C(CCCCCCC(=O)Nc1ccc([C@H]2O[C@@H](CSc3nc(-c4ccccc4)c(-c4ccccc4)o3)C[C@@H](c3ccc(CO)cc3)O2)cc1)NO [Tubacin]
lowest phenotypically active concentration (WPMY1-ACTB-RAB5A): 9 µM | lowest phenotypically active concentration (WPMY1-TP53BP1-CLTA): 9 µM | lowest phenotypically active concentration (WPMY1-TUBA1B-RELA): 9 µM

Fc1ccccc1Nc1nc2nonc2nc1Nc1ccccc1F
lowest phenotypically active concentration (A549-TUBA1B-RELA): 9 µM | lowest phenotypically active concentration (HepG2-TP53BP1-CLTA): 9 µM | lowest phenotypically active concentration (HepG2-TUBA1B-RELA): 9 µM | lowest phenotypically active concentration (WPMY1-ACTB-RAB5A): 9 µM

Nc1ncnc2c1c(-c1ccc(Oc3ccccc3)cc1)nn2C1CCCC1
lowest phenotypically active concentration (A549-TUBA1B-RELA): 3 µM | lowest phenotypically active concentration (WPMY1-TP53BP1-CLTA): 3 µM

Nc1cc(N)c(N)cc1N [FAK Inhibitor 14]
lowest phenotypically active concentration (A549-TUBA1B-RELA): 3 µM | lowest phenotypically active concentration (HepG2-TP53BP1-CLTA): 9 µM | lowest phenotypically active concentration (HepG2-TUBA1B-RELA): 3 µM | lowest phenotypically active concentration (WPMY1-ACTB-RAB5A): 3 µM | lowest phenotypically active concentration (WPMY1-TP53BP1-CLTA): 9 µM | lowest phenotypically active concentration (WPMY1-TUBA1B-RELA): 1 µM

COc1cc2nccc(Oc3ccc(NC(=O)C4(C(=O)Nc5ccc(F)cc5)CC4)cc3)c2cc1OC
lowest phenotypically active concentration (A549-TUBA1B-RELA): ≤ 0.3 µM | lowest phenotypically active concentration (WPMY1-ACTB-RAB5A): 3 µM

O=C(O/N=C1\c2ccccc2-c2nc3ccccc3nc21)c1ccco1
lowest phenotypically active concentration (WPMY1-ACTB-RAB5A): 9 µM | lowest phenotypically active concentration (WPMY1-TP53BP1-CLTA): 9 µM | lowest phenotypically active concentration (WPMY1-TUBA1B-RELA): 3 µM

O=c1c(-c2ccc(O)cc2)coc2cc(O)cc(O)c12 [Genistein]
lowest phenotypically active concentration (A549-TP53BP1-CLTA): 9 µM | lowest phenotypically active concentration (A549-TUBA1B-RELA): 9 µM | lowest phenotypically active concentration (WPMY1-ACTB-RAB5A): 9 µM | lowest phenotypically active concentration (WPMY1-TP53BP1-CLTA): 9 µM | lowest phenotypically active concentration (WPMY1-TUBA1B-RELA): 9 µM

Cc1cccc(C)c1OCC(C)N (stereo not given) [mexiletine]
lowest phenotypically active concentration (A549-CANX-COX4): ≤ 0.3 µM | lowest phenotypically active concentration (A549-TP53BP1-CLTA): ≤ 0.3 µM | lowest phenotypically active concentration (HepG2-ACTB-RAB5A): ≤ 0.3 µM

C[C@@H]1CCN(C(=O)CC#N)C[C@@H]1N(C)c1ncnc2[nH]ccc12
lowest phenotypically active concentration (HepG2-GM130-SQSTM1): 9 µM | lowest phenotypically active concentration (HepG2-TP53BP1-CLTA): 9 µM

O=C1NCCCc2c1oc1ccc(O)cc21
lowest phenotypically active concentration (HepG2-TUBA1B-RELA): 9 µM | lowest phenotypically active concentration (WPMY1-ACTB-RAB5A): 9 µM | lowest phenotypically active concentration (WPMY1-TUBA1B-RELA): 9 µM

Cn1cc(-c2ccc3nnc(Sc4ccc5ncccc5c4)n3n2)cn1
lowest phenotypically active concentration (A549-CANX-COX4): 1 µM | lowest phenotypically active concentration (A549-TP53BP1-CLTA): 1 µM | lowest phenotypically active concentration (HepG2-ACTB-RAB5A): 1 µM

Cc1cc(C(C)Nc2ccccc2)c2nc(N3CCOCC3)cc(=O)n2c1 (stereo not given)
lowest phenotypically active concentration (HepG2-ACTB-RAB5A): 9 µM

COC(=O)C1=CO[C@@H](C)[C@H]2CN3CCc4c([nH]c5ccccc45)[C@@H]3C[C@H]12 [Ajmalicine hydrochloride]
lowest phenotypically active concentration (A549-CANX-COX4): 9 µM | lowest phenotypically active concentration (HepG2-ACTB-RAB5A): 9 µM | lowest phenotypically active concentration (HepG2-TP53BP1-CLTA): 9 µM

Cc1c[nH]c2ncnc(-c3ccc(NC(=O)N(CCO)c4ccccc4)cc3)c12
lowest phenotypically active concentration (WPMY1-TUBA1B-RELA): 9 µM

O=c1cc(N2CCOCC2)oc2c(-c3ccccc3)cccc12
lowest phenotypically active concentration (A549-TP53BP1-CLTA): 9 µM | lowest phenotypically active concentration (A549-TUBA1B-RELA): 9 µM | lowest phenotypically active concentration (HepG2-ACTB-RAB5A): 9 µM | lowest phenotypically active concentration (HepG2-GM130-SQSTM1): 9 µM | lowest phenotypically active concentration (HepG2-TP53BP1-CLTA): 9 µM | lowest phenotypically active concentration (HepG2-TUBA1B-RELA): 9 µM | lowest phenotypically active concentration (WPMY1-ACTB-RAB5A): 9 µM | lowest phenotypically active concentration (WPMY1-TP53BP1-CLTA): 9 µM

Cc1cccc(-c2n[nH]cc2-c2ccc(F)c(-c3cnn(CCO)c3)c2)n1
lowest phenotypically active concentration (HepG2-TP53BP1-CLTA): 9 µM | lowest phenotypically active concentration (WPMY1-ACTB-RAB5A): 9 µM | lowest phenotypically active concentration (WPMY1-TP53BP1-CLTA): 9 µM | lowest phenotypically active concentration (WPMY1-TUBA1B-RELA): 9 µM

CCOC(=O)C1=C[C@]2(CC)CCCN3CCc4c(n1c1ccccc41)[C@@H]32 [Vinpocetine]
lowest phenotypically active concentration (HepG2-ACTB-RAB5A): 9 µM
